Experimental data: PubChem BioAssay (EPA / NIEHS)
Where “and” joins values, the source holds several entries; their conditions need not be identical. Equal entries are not always repeated. The source holds several records for some structures; these can differ, active in one and inactive in another. Calls of active or inactive are those of the source. Rule for the calls: active = hit-call score of the fitted dose curve at least 0.9, where 1 is the maximum; inactive = score below 0.9.

Assays:
[1] = read-out: Tissue plasminogen activator (tPA), PLAT (gene 5327); experiment: BSK_BE3C_tPA: BioMAP Diversity Plus: BE3C Assay for Tissue plasminogen activator (tPA) Biomarker Activity (AID 2283041); conditions: primary human bronchial epithelial cells; actives raise or lower the signal
In short: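 Primary human lung bronchial epithelial cultures receive test chemical; after 24 h, tPA is quantified by ELISA, and gain or loss of signal is fitted bidirectionally relative to DMSO baseline.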

[2] = read-out: Interleukin-8 (IL8), CXCL8 (gene 3576); experiment: BSK_CASM3C_IL8: BioMAP Diversity Plus: CASM3C Assay for Interleukin-8 (IL8) Biomarker Activity (AID 2283042); conditions: primary human coronary artery smooth muscle cells; actives raise or lower the signal;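 note: IL-8 protein level quantified by ELISA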
[3] = read-out: Human Leukocyte Antigen - DR isotype (HLADR), HLA-DRA (gene 3122); experiment: BSK_CASM3C_HLADR: BioMAP Diversity Plus: CASM3C Assay for Human Leukocyte Antigen - DR isotype (HLADR) Biomarker Activity (AID 2283043); conditions: primary human coronary artery smooth muscle cells; actives raise or lower the signal;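 note: cell-surface HLA-DR protein level quantified by ELISA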
[4] = read-out: Macrophage colony-stimulating factor (MCSF), CSF1 (gene 1435); experiment: BSK_CASM3C_MCSF: BioMAP Diversity Plus: CASM3C Assay for Macrophage colony-stimulating factor (MCSF) Biomarker Activity (AID 2283044); conditions: primary human coronary artery smooth muscle cells; actives raise or lower the signal;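 note: M-CSF protein amount quantified by ELISA after 24 h exposure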
[5] = read-out: Low-density lipoprotein receptor (LDLR), LDLR (gene 3949); experiment: BSK_CASM3C_LDLR: BioMAP Diversity Plus: CASM3C Assay for Low-density lipoprotein receptor (LDLR) Biomarker Activity (AID 2283045); conditions: primary human coronary artery smooth muscle cells; actives raise or lower the signal;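 note: LDLR protein level on the cell surface quantified by ELISA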
[6] = read-out: Monocyte Chemoattractant Protein-1 (MCP1), CCL2 (gene 6347); experiment: BSK_CASM3C_MCP1: BioMAP Diversity Plus: CASM3C Assay for Monocyte Chemoattractant Protein-1 (MCP1) Biomarker Activity (AID 2283046); conditions: primary human coronary artery smooth muscle cells; actives raise or lower the signal;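 note: MCP-1 level quantified by ELISA 24 h after dosing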
[7] = BSK_CASM3C_Proliferation: Cell Proliferation Assessment in the BioMAP Diversity Plus: CASM3C Assay (AID 2283047); conditions: primary human coronary artery smooth muscle cells;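 note: sulforhodamine B total protein stain as relative cell number at 560 nm; sub-confluent cells exposed 48 h before staining; fitted both ways against DMSO so gain or loss of cell number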
[8] = read-out: Monokine induced gamma interferon (MIG), CXCL9 (gene 4283); experiment: BSK_CASM3C_MIG: BioMAP Diversity Plus: CASM3C Assay for Monokine induced gamma interferon (MIG) Biomarker Activity (AID 2283048); conditions: primary human coronary artery smooth muscle cells; actives raise or lower the signal;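 note: MIG protein level measured by ELISA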
[9] = read-out: serum amyloid A (SAA), SAA1 (gene 6288); experiment: BSK_CASM3C_SAA: BioMAP Diversity Plus: CASM3C Assay for serum amyloid A (SAA) Biomarker Activity (AID 2283049); conditions: primary human coronary artery smooth muscle cells; actives raise or lower the signal;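 note: SAA protein level quantified by ELISA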
[10] = BSK_CASM3C_SRB: Viability Assessment in the BioMAP Diversity Plus: CASM3C Assay (AID 2283050); conditions: primary human coronary artery smooth muscle cells;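 note: total protein by SRB staining as cytotoxicity measure in parallel cultures; cells exposed to compound for 24 h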
[11] = read-out: Thrombomodulin, THBD (gene 7056); experiment: BSK_CASM3C_Thrombomodulin: BioMAP Diversity Plus: CASM3C Assay for Thrombomodulin Biomarker Activity (AID 2283051); conditions: primary human coronary artery smooth muscle cells; actives raise or lower the signal;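 note: thrombomodulin protein level measured by ELISA 24 h after dosing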
[12] = read-out: Tissue Factor, F3 (gene 2152); experiment: BSK_CASM3C_TissueFactor: BioMAP Diversity Plus: CASM3C Assay for Tissue Factor Biomarker Activity (AID 2283052); conditions: primary human coronary artery smooth muscle cells; actives raise or lower the signal;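 note: cell surface tissue factor protein level read by ELISA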
[13] = read-out: Interferon-gamma inducible Protein 10 (IP10), CXCL10 (gene 3627); experiment: BSK_hDFCGF_IP10: BioMAP Diversity Plus: hDFCGF Assay for Interferon-gamma inducible Protein 10 (IP10) Biomarker Activity (AID 2283053); conditions: primary human foreskin fibroblasts; actives raise or lower the signal
In short: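 Primary foreskin fibroblasts, human; 24 h compound exposure; IP-10 by ELISA; bidirectional fit vs DMSO.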

[14] = read-out: Urokinase-type plasminogen activator receptor (uPAR), PLAUR (gene 5329); experiment: BSK_CASM3C_uPAR: BioMAP Diversity Plus: CASM3C Assay for Urokinase-type plasminogen activator receptor (uPAR) Biomarker Activity (AID 2283054); conditions: primary human coronary artery smooth muscle cells; actives raise or lower the signal;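 note: cell-surface uPAR protein level quantified by ELISA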
[15] = read-out: Vascular cell adhesion molecule 1 (VCAM1), VCAM1 (gene 7412); experiment: BSK_CASM3C_VCAM1: BioMAP Diversity Plus: CASM3C Assay for Vascular cell adhesion molecule 1 (VCAM1) Biomarker Activity (AID 2283055); conditions: primary human coronary artery smooth muscle cells; actives raise or lower the signal;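 note: VCAM-1 protein level quantified by ELISA on the cells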
[16] = read-out: Collagen III, COL3A1 (gene 1281); experiment: BSK_hDFCGF_CollagenIII: BioMAP Diversity Plus: hDFCGF Assay for Collagen III Biomarker Activity (AID 2283056); conditions: primary human foreskin fibroblasts; actives raise or lower the signal
In short: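 Response relative to DMSO, fitted in both directions, reflects ELISA-measured collagen III in human primary skin fibroblasts 24 h after compound addition.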

[17] = read-out: Epidermal growth factor receptor (EGFR), EGFR (gene 1956); experiment: BSK_hDFCGF_EGFR: BioMAP Diversity Plus: hDFCGF Assay for Epidermal growth factor receptor (EGFR) Biomarker Activity (AID 2283057); conditions: primary human foreskin fibroblasts; actives raise or lower the signal
In short: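 hDFCGF system, primary human foreskin fibroblasts; compound 24 h; EGFR measured by ELISA; DMSO = negative control/baseline; bidirectional fitting.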

[18] = BSK_hDFCGF_Proliferation: Cell Proliferation Assessment in the BioMAP Diversity Plus: hDFCGF Assay (AID 2283059); conditions: primary human foreskin fibroblasts;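 note: curves fitted for both rise and fall of signal versus DMSO baseline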
In short: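 Steps: dose primary human dermal fibroblasts (foreskin); […] fix in 10% TCA; stain with 0.1% SRB; read 560 nm; fit gain or loss of signal against DMSO.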

[19] = read-out: Macrophage colony-stimulating factor (MCSF), CSF1 (gene 1435); experiment: BSK_hDFCGF_MCSF: BioMAP Diversity Plus: hDFCGF Assay for Macrophage colony-stimulating factor (MCSF) Biomarker Activity (AID 2283060); conditions: primary human foreskin fibroblasts; actives raise or lower the signal
In short: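 fibroblasts (human foreskin, primary), 24 h post-dose; M-CSF by ELISA; bidirectional fit, DMSO = baseline.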

[20] = read-out: Interleukin-8 (IL8), CXCL8 (gene 3576); experiment: BSK_hDFCGF_IL8: BioMAP Diversity Plus: hDFCGF Assay for Interleukin-8 (IL8) Biomarker Activity (AID 2283058); conditions: primary human foreskin fibroblasts; actives raise or lower the signal
In short: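 Fibroblast monolayers (human foreskin, hDFCGF) received test chemical for 24 h before ELISA detection of IL-8; either increases or decreases relative to DMSO count as activity.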

Measured: AC50

CCOC(=O)CN[C@@H](C(=O)N1CC[C@H]1C(=O)NCc1ccc(/C(N)=N/O)cc1)C1CCCCC1
not listed: [20]
inactive: all other assays above

Oc1c(Cl)cc(Cl)cc1Sc1cc(Cl)cc(Cl)c1O
active: [1] 4.32 µM and 3.03 µM | [3] 9.1 µM and 7.2 µM | [4] 12.6 µM and 11.8 µM | [7] 15.8 µM and 12.1 µM | [8] 20.2 µM and 26.6 µM | [9] 20 µM | [10] 17100 nM | [11] 12.8 µM and 12.6 µM | [13] 1.66 µM and 1.94 µM | [14] 20 µM and 18.3 µM | [15] 20 µM and 12.7 µM | [16] 1.39 µM and 455 nM | [20] 4.43 µM and 4.46 µM | [18] 1.08 µM and 148 nM | [19] 1.46 µM and 1.59 µM
inactive: [2] | [5] | [6] | [9] | [12]

C[C@]12CC[C@@H]3c4ccc(O)cc4CC[C@H]3[C@@H]1C[C@@H](O)[C@@H]2O
active: [4] 8.12 µM
not listed: [17]
inactive: all other assays above

CCCCCCCCCCCCCCCCCC[N+](C)(C)Cc1ccccc1
active: [2] 12600 nM | [3] 3.45 µM | [4] 5.5 µM | [5] 6530 nM | [6] 5290 nM | [7] 2.74 µM | [8] 15.4 µM | [9] 2.72 µM | [10] 2750 nM | [11] 2.56 µM | [12] 296 nM | [13] 795 nM | [14] 2.77 µM | [15] 10 µM | [16] 0.355 µM | [18] 0.0156 µM | [19] 721 nM
inactive: [1] | [17]

CN(C)c1ccc(C(=C2C=CC(=[N+](C)C)C=C2)c2ccccc2)cc1
inactive: [1] | [17]
active: [2] 1980 nM | [3] 0.0392 µM | [4] 0.825 µM | [5] 32.3 nM | [6] 61.5 nM | [7] 0.553 µM | [8] 1.17 µM | [9] 0.0168 µM | [10] 296 nM | [11] 0.758 µM | [12] 19.5 nM | [13] 13.8 nM | [14] 0.0461 µM | [15] 0.554 µM | [16] 1.23 µM | [18] 0.0173 µM | [19] 31.9 nM

COc1cccc(O)c1
not listed: [20]
inactive: all other assays above

O=C(c1ccccc1)c1ccccc1
not listed: [20]
inactive: all other assays above

O=S(=O)(O)C(F)(F)C(F)(F)C(F)(F)C(F)(F)C(F)(F)C(F)(F)C(F)(F)C(F)(F)C(F)(F)C(F)(F)F
active: [4] 13.3 µM | [8] 8.66 µM | [9] 13.3 µM and 20.4 µM | [11] 13.3 µM | [15] 3.55 µM and 2.65 µM | [18] 1.46 µM and 1.89 µM
inactive: [1] | [2] | [3] | [4] | [5] | [6] | [7] | [8] | [10] | [11] | [12] | [13] | [14] | [16] | [19]

CCCCC(CC)C(=O)OCCOCCOCCOCCOC(=O)C(CC)CCCC (stereo not drawn)
active: [19] 20000 nM
not listed: [20]
inactive: all other assays above

CC[N+](CC)(CC)Cc1ccccc1
not listed: [17]
inactive: all other assays above

O=C(NCc1ncc(C(F)(F)F)cc1Cl)c1c(Cl)cccc1Cl
not listed: [20]
inactive: all other assays above

CN(CCO)S(=O)(=O)C(F)(F)C(F)(F)C(F)(F)C(F)(F)C(F)(F)C(F)(F)C(F)(F)C(F)(F)F
inactive: [1] | [2] | [3] | [4] | [5] | [6] | [7] | [8] | [9] | [10] | [11] | [12] | [13] | [14] | [15] | [16] | [18] | [19]
active: [8] 0.0293 µM | [19] 41.4 nM

Oc1cc2ccccc2cc1O
active: [16] 20 µM | [18] 29.7 µM
not listed: [17]
inactive: all other assays above

Oc1ccc(Cc2ccccc2O)cc1
inactive: [1] | [2] | [3] | [4] | [5] | [6] | [7] | [8] | [9] | [10] | [11] | [12] | [13] | [14] | [15] | [16] | [20] | [18] | [19]
active: [3] 10.8 µM | [15] 3.97 µM | [18] 33.6 µM

O=C1c2ccc(O)c(O)c2C(=O)c2c(O)ccc(O)c21
active: [7] 0.0041 µM | [14] 0.0224 µM
not listed: [20]
inactive: all other assays above

Cc1ccc(N=Nc2c(O)ccc3ccccc23)c(C)c1
active: [11] 8.07 µM | [13] 10000 nM | [16] 6.8 µM | [19] 10000 nM
not listed: [17]
inactive: all other assays above

O=P(O)(O)CCC(F)(F)C(F)(F)C(F)(F)C(F)(F)C(F)(F)C(F)(F)C(F)(F)C(F)(F)F
active: [1] 1.08 µM and 5.14 µM | [7] 9.07 µM | [16] 11.7 µM and 9.02 µM | [18] 39.9 µM and 49.4 µM
inactive: [2] | [3] | [4] | [5] | [6] | [7] | [8] | [9] | [10] | [11] | [12] | [13] | [14] | [15] | [19]

CS(=O)(=O)c1ccc([C@@H](CC2CCCC2)C(=O)Nc2cnccn2)cc1Cl
active: [7] 26.9 µM | [14] 26.3 µM | [18] 20 µM
inactive: all other assays above

O=C(NO)c1ccccc1
active: [4] 2.51 µM | [18] 3.81 µM
not listed: [20]
inactive: all other assays above

O=C1NS(=O)(=O)c2ccccc21
active: [15] 0.15 µM
inactive: [1] | [2] | [3] | [4] | [5] | [6] | [7] | [8] | [9] | [10] | [11] | [12] | [13] | [14] | [15] | [16] | [17] | [20] | [18] | [19]

CCCCCCCCCCCCCCC
not listed: [20]
inactive: all other assays above

CC1=NN(c2ccccc2)C(=O)C1
active: [11] 9.62 µM
not listed: [20]
inactive: all other assays above
